In the library only some 11% were active in any assay of this set; here they are far more common.
ALDH1A1 inh: ALDH1A1 (human) enzyme inhibition; P00352; Purified ALDH1A1, NADH fluorescence, propionaldehyde substrate; Potency, µM (top dose mostly 75.3 µM), without a hit: at the top dose activity, negative = inhibition, hits mostly inhibitors; hit rate 7.3% among 220,000; AID 1030;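 also: potency is read from the fitted curve at half-maximal effect; plate controls were no enzyme wells and a reference inhibitor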
JMJD2E inh: inhibitors of human JMJD2E histone demethylase; AID 2147; hit rate 1.6% among 230,000; B2RXH2; Potency, µM (titrated, usually from 57.1 µM), for inactives: at the highest dose activity change, negative = inhibition, actives largely listed as inhibitors; JMJD2E catalytic domain, FDH-coupled NADH fluorescence (FDH is formaldehyde dehydrogenase);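 also: potency is read from the fitted curve at half-maximal effect; 0% = wells with enzyme and -100% = buffer wells without enzyme; nearly all actives have a fitted effect of over 50% in size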
Target sequence (B2RXH2 1-337 limits assumed): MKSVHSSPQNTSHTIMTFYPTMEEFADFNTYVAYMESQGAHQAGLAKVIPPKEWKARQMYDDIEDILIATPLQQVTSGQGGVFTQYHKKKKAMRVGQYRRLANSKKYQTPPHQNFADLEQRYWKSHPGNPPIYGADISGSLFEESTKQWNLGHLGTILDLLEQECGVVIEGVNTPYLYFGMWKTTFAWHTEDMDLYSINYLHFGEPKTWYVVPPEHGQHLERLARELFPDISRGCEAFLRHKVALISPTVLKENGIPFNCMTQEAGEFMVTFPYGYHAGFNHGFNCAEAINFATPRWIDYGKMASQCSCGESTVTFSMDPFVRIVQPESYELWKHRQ
PNC inhibitor: blocks assembly of the perinucleolar compartment; hit rate 3.1% among 140,000; AID 2417; PC3M PTB-GFP, PNC prevalence imaging, 16 h; hits give low values; activity change (PNC), negative = inhibition, % at 10 µM;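 active = readout at or below -70, meaning at least 70% loss of cells showing the perinucleolar compartment, a nuclear body marking cancer cells; inconclusive = readout between -30 and a set limit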;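 also: plate controls were DMSO wells for no effect and camptothecin positive control wells for full effect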
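PC3M cells stably expressing PTB-GFP, 750–1000 cells/well, treated 16 h at 37 °C with compound (23 nl of library stock), in duplicate. After paraformaldehyde fixation and Hoechst stain, imaged at 20x; PNC prevalence scored by image analysis.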
HPGD inh: blocks human HPGD enzyme activity; P15428; purified HPGD, NADH fluorescence kinetic, PGE2 substrate; Potency, µM, for inactives: at the top dose activity change, negative = inhibition, usual class: inhibitors; hit rate 4.3% among 150,000; also: potency is read from the fitted curve at half-maximal effect
Target sequence (P15428 whole entry, looked up): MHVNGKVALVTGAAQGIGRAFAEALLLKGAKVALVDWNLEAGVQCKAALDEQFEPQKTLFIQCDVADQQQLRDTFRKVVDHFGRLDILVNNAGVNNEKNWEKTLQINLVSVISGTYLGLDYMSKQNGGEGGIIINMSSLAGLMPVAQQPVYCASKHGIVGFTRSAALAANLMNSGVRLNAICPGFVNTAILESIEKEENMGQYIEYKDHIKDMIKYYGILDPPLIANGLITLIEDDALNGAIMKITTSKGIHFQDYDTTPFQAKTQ
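20 nM HPGD preincubated 15 min at room temperature with compound in 50 mM Tris-HCl pH 8, 0.01% Tween 20. Started with 1 mM NAD+ and 30 uM prostaglandin E2; NADH fluorescence (360/450 nm) read 5 times over 30-s intervals, last minus first.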
The depositor's hits bear a star; ? = inconclusive; / = no result shown; [ ] = another dose, or the depositor's remark. Unless noted, calls follow the shape of the dose curve; as a rule, active = well fitted inhibition curve with a large enough effect (not every such curve was filed as active); inconclusive = small, poorly fitted or top-dose-only effect, or another doubt; inactive = no such curve, though single readings can be large or run the other way. Unless noted, % is scaled to controls: 0 for no effect and ±100 for the full control effect.

SMILES | ALDH1A1 inh | JMJD2E inh | PNC inhibitor | HPGD inh
COc1ccc2cnn(-c3ccc(C)cc3)c(=O)c2c1OC | ? | 4% | -18 | 25µM*
O=C(NC(=O)c1cnccc1C(F)(F)F)Nc1ccccc1 | 9% | -4% | / | /
COc1ccc(/C=C2\SC(=NCc3ccccc3)NC2=O)cc1 | -8% | 0% | -7 | ?
Cn1c(N)c(C(=O)CSc2nnnn2-c2ccccc2)c(=O)n(C)c1=O | / | 3% | / | /
O=C(CSc1nnc(CNC(=O)c2cccs2)o1)NC1CCCC1 | -2% | -2% | -100* | -19%
CCc1cccc(CC)c1NC(=O)COC(=O)/C(C#N)=C/c1ccc(OC)cc1 | -14% | -1% | -12 | -16%
O=C(N/N=C/c1ccccc1Cl)c1[nH]c2ccc(Br)cc2c1-c1ccccc1 | ? | 5% | ? | -25%
CC(=O)Nc1ccc(OS(=O)(=O)c2ccc([N+](=O)[O-])cc2)cc1 | 25µM* | -10% | / | /
Cc1ccc(C(=O)NC(=S)Nc2cccc(-c3nc4ccccc4s3)c2)cc1 | 11µM* | -13% | -112* | -8%
CC(=O)Nc1sc2c(c1C#N)CCC(C)C2 (configuration not stated) | -7% | -15% | / | /
O=C(O)c1ccccc1N/N=C/c1cc(Br)cc(Br)c1O | / | -9% | / | /
Cn1c(O)c(N=NC(=S)Nc2ccccc2F)c2cc(S(=O)(=O)N3CCOCC3)ccc21 | -6% | 7% | / | /
Oc1ccc2ccccc2c1/C=C\c1ccc2c(Br)cc(Br)c(O)c2n1 | 21%[13.5 µM] | / | / | -13%
COc1ccc(NC(=O)CSc2nnc(CNC(=O)COc3ccc(Cl)cc3)o2)c(OC)c1 | 2% | 7% | -23 | 4%
O=C(NC(=S)Nc1ccc(CN2CCOCC2)cc1)c1ccco1 | ? | 0% | / | /
COc1cccc(NC(=O)Cc2nnc(SCC(=O)c3ccccc3)n2C)c1 | 8.9µM* | 4% | 230 | 32µM*
C/C(=N/Nc1nc(-c2ccc(Cl)cc2)cs1)c1cccs1 | 16µM* | -1% | ? | -13%
CC(C)(C)c1nc2ccccc2c2nnc(SCC(=O)NCc3ccco3)n12 | 25µM* | 0% | -19 | 16µM*
COc1ccc(-c2[nH]ncc2C=O)cc1 | 2% | 7% | 28 | -12%
Cc1ccc2[nH]c(=O)c(C(c3nnnn3C3CCCC3)N3CCCc4ccccc43)cc2c1 (configuration not stated) | 14µM* | ? | 24 | -15%
COc1ccc(/C=C2\CCOC2=O)cc1 | -4% | 2% | ? | -16%
Cc1ccc(NC(=O)CCCCCNS(=O)(=O)c2ccc(C)cc2)cc1 | ? | 6% | 29 | -2%
COC(=O)CCC(=O)COc1ccc(OC)cc1C#N | -5% | 4% | 1 | /
CC(C)CCN1C(=O)c2ccc(-c3nc4ccccc4c(=O)o3)cc2C1=O | 7.1µM* | -7% | 11 | ?
NNC(=O)c1ccc(COc2cccc3ccccc23)cc1 | 7.9µM* | 6% | -25 | -15%
SMILES | ALDH1A1 inh | JMJD2E inh | PNC inhibitor | HPGD inh
COCCNC(=O)/C=C/c1c(Cl)cccc1Cl | -2% | 13% | ? | 13µM*
Cc1cc(C)cc(Oc2ccccc2/C=N\O)c1 | 7% | -8% | ? | 22µM*
Cc1ccc(S(=O)(=O)N(CC(=O)Nc2ccccc2C(=O)O)c2ccccc2)cc1 | 2% | -10% | / | /
O=C(CSC(=S)N1CCOCC1)Nc1nc(=O)c2ccccc2s1 | 6.3µM* | -2% | 25 | -22%
Cc1ccc(NC(=S)NNc2ncc(C(F)(F)F)cc2Cl)c(C)c1 | ? | 8% | 7 | -16%
COCCSc1nc2c(c(=O)[nH]c(=O)n2C)n1Cc1cccc(C)c1 | 14µM* | 2% | -1 | ?
O=C(C[n+]1ccc(C(=O)N/N=C/c2ccc(O)cc2)cc1)c1ccccc1 | 1.6µM* | ? | 7 | -14%
O=C(O)c1cccc(NC(=S)NCc2ccccc2)c1 | 12% | -7% | / | /
O=C(Cn1cnc2c(nnn2Cc2ccc(Cl)cc2)c1=O)NCc1ccco1 | ? | 0% | 112 | 16µM*
CC(=O)C1=C(C)NC(SCC(=O)c2ccccc2)=C(C#N)C1c1ccco1 (configuration not stated) | 20µM* | -30% | 11 | 32µM*
COc1ccc(CN2C(=O)c3ccccc3C2C(=O)NC2CCCCCC2)c(OC)c1 (configuration not stated) | -7% | 2% | / | /
Nn1c(SC/C=C/c2ccccc2)nnc1-c1cccnc1 | 13µM* | -8% | 43 | -11%
COc1ccccc1CNc1ccnc(-c2cccc(NS(C)(=O)=O)c2)n1 | 1% | / | / | /
Cc1ccc(CSc2nc3ccccc3c(=O)n2Cc2ccco2)cc1 | -10% | -9% | -10 | -15%
O=C(Nc1cc(S(=O)(=O)N2CCOCC2)ccc1O)c1ccc(NS(=O)(=O)c2ccc(Cl)s2)cc1 | -13% | 1% | -134* | -14%
CC1CCN(c2ccc(C(=O)NCCc3ccccc3)cn2)CC1 | ? | -1% | 27 | -20%
CC1=CC(C)(C)NC(=S)N1c1cccc2cc(S(=O)(=O)O)ccc12 | 28µM* | ? | / | /
O=C1C2C3C=CC(C4CC34)C2C(=O)N1/N=C/c1ccc(-c2ccc([N+](=O)[O-])cc2)o1 (configuration not stated) | -2% | 7% | / | /
CCn1c(SCC(=O)NNC(=O)c2ccco2)nnc1-c1ccco1 | 13% | 9% | / | /
COC(=O)c1ccc(S(=O)(=O)N2Cc3ccccc3C2)cc1 | 6% | 6% | / | /
COc1ccc(C2CC(=O)N(C)c3ccccc3S2)cc1OC (configuration not stated) | 10% | -5% | / | /
O=C(Nc1ccccc1)N1CC2(CCN(C(=O)c3ccncc3)CC2)C1 | -1% | / | / | -2%
CCC(C)n1c(=S)[nH]c2c(sc3ccc([N+](=O)[O-])cc32)c1=O (configuration not stated) | 0% | 8% | -15 | -4%
O=C(NCCc1cn2ccsc2n1)c1cccs1 | ? | -21% | 45 | 25µM*
Cc1cccc(NC(=O)Cn2c(=O)n3nc(CCn4nc(C)cc4C)nc3c3ccccc32)c1 | 14µM* | 0% | 43 | -24%
SMILES | ALDH1A1 inh | JMJD2E inh | PNC inhibitor | HPGD inh
Cc1ccc(NC(=O)C2CCCN2S(=O)(=O)c2ccc3c(c2)n(C)c(=O)c(=O)n3C)cc1C (configuration not stated) | -5% | -19% | 60 | -14%
CCCN1C(=O)/C(=C2\SC(=S)N(c3c(C)n(C)n(-c4ccccc4)c3=O)C2=O)c2ccccc21 | / | 2% | / | /
CCCCOc1ccc(-c2c(C(=O)Nc3ccccc3)c(C)[nH]c(=S)c2C#N)cc1 | 3.5µM* | 4% | / | /
O=S(=O)(c1ccccc1)c1nc(-c2ccccc2)oc1NCc1cccnc1 | 25µM* | -13% | ? | -18%
CC(C(=O)NC1CCCc2ccccc21)N1CCN(c2ccc(F)cc2)CC1 (configuration not stated) | -1% | 0% | -4 | /
O=C(NC(=S)Nc1ccc(N2CCOCC2)cc1)c1ccccc1 | ? | -7% | / | /
CCOc1cc(C2C3=C(CCCC3=O)NC3=C2C(=O)CCC3)cc(Cl)c1O | -2% | ? | 14 | -14%
Cc1ccc2c(c1)/C(=N/OC(=O)c1ccc(F)cc1)CCS2 | 3% | -2% | 24 | ?
COc1ccc(C(C)=O)cc1CSc1nnc(Nc2ccc(C)cc2)s1 | ? | 11% | -113* | ?

Assay outcomes (PubChem)
